Reference: PubChem BioAssay (NCATS)
Records with an inconclusive call do not appear. A call without a number means that no potency is given here. Active and inactive are the calls of the source. Calls come from the whole dose curve; as a rule, active = well fitted cell-killing curve with a large enough effect; inconclusive = small, poorly fitted or top-dose-only effect, or effect the other way; inactive = flat fitted curve, though single readings scatter.

tested on: SKOV3; experiment: Primary qHTS to identify gynecologic anti-cancer compounds using libraries of approved drugs and bioactive compounds (AID 1345084); settings: Gynecologic cancer cell panel viability, ATPlite luminescence, 48 h; series mostly up to 57.5 µM; note: nearly all actives have a fitted effect of over 55% in size
Procedure, shortened: (§1)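 In this quantitative HTS, cell killing is estimated from loss of ATP-dependent luciferase light. Cells see five compound concentrations over a 48 h exposure.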
Potency is the fitted concentration of half-maximal effect.

| Compound | Potency |
| --- | --- |
| CC(C)(C)C(O)C(Oc1ccc(Cl)cc1)n1cncn1 (stereo not drawn) | inactive |
| Nc1ccc(Sc2ccc(N)cc2)cc1 | inactive |
| c1cc2ccc3cccc4ccc(c1)c2c34 | inactive |
| C=CC(=O)NCNC(=O)C=C | inactive |
| COC(C)(C)CCCC(C)C/C=C/C(C)=C/C(=O)OC(C)C (stereo not drawn) | inactive |
| CO/C=C(/C(=O)OC)c1ccccc1Oc1cc(Oc2ccccc2C#N)ncn1 | 7.94 µM (active) |
| CCCCCCCCc1ccc(O)cc1 | inactive |
| O=C(O)c1cc(Oc2ccc(C(F)(F)F)cc2Cl)ccc1[N+](=O)[O-] | inactive |
| S=C(SSC(=S)N1CCCCC1)N1CCCCC1 | 3.98 µM (active) |
| O=S(=O)(O)C(F)(F)C(F)(F)C(F)(F)C(F)(F)C(F)(F)C(F)(F)C(F)(F)C(F)(F)F | inactive |
| CCOCCOC(C)=O | inactive |
| Cc1cc(O)ccc1Cl | inactive |
| CC1(C)CC/C(=C/c2ccc(Cl)cc2)C1(O)Cn1cncn1 (stereo not drawn) | inactive |
| O=C(Nc1ccccc1-c1ccc(Cl)cc1)c1cccnc1Cl | inactive |
| CCCCCCCCCCCCCCCC[N+](C)(C)C | 28.2 µM (active) |
| O=[N+]([O-])/N=C1\NCCN1Cc1ccc(Cl)nc1 | inactive |
| CC(=O)Nc1ccc(OC[C@](C)(O)C(=O)Nc2ccc([N+](=O)[O-])c(C(F)(F)F)c2)cc1 | inactive |
| CC(=O)[O][Hg][c]1ccccc1 | 3.55 µM (active) |
| CCN1CCN(C(=O)Cc2ccc(Nc3ncc(F)c(Nc4ccc(C(=O)Nc5ccccc5Cl)cc4)n3)cc2)CC1 | 15.8 µM (active) |
| C1CCC(NC2CCCCC2)CC1 | inactive |
| Nc1ccc(Cl)cc1 | inactive |

tested on: Tov-21-G; experiment: as above; settings: Gynecologic cancer cell panel viability, ATPlite luminescence, 48 h; series mostly up to 57.5 µM
Procedure, shortened: as §1

| Compound | Potency |
| --- | --- |
| CC(C)(C)C(O)C(Oc1ccc(Cl)cc1)n1cncn1 (stereo not drawn) | inactive |
| Nc1ccc(Sc2ccc(N)cc2)cc1 | inactive |
| CCC1(CCC(C)C)C(=O)NC(=O)NC1=O | inactive |
| CCCCCCCCCC(CC)c1ccc(S(=O)(=O)O)cc1 (stereo not drawn) | inactive |
| c1cc2ccc3cccc4ccc(c1)c2c34 | inactive |
| CC(C)(C)NC[C@H](O)c1ccc(O)cc1Cl | inactive |
| C=CC(=O)NCNC(=O)C=C | inactive |
| COC(C)(C)CCCC(C)C/C=C/C(C)=C/C(=O)OC(C)C (stereo not drawn) | inactive |
| O=C(N[C@@H](COc1ccc2[nH]c(=O)[nH]c2c1)c1ccccc1)c1cccn(Cc2ccc(F)c(F)c2)c1=O | inactive |
| OCCCBr | inactive |
| CCOP(=O)(NC(C)C)Oc1ccc(SC)c(C)c1 (stereo not drawn) | inactive |
| O=C(O)C(Cl)Cl | inactive |
| O=C(O)c1cc(Oc2ccc(C(F)(F)F)cc2Cl)ccc1[N+](=O)[O-] | inactive |
| CCCCOC(=O)c1ccccc1C(=O)OCc1ccccc1 | inactive |
| CC(C)N(CCNC(=O)CN1CCCC1=O)C(C)C | inactive |
| Fc1cc(Br)ccc1CBr | inactive |
| O=S(=O)(O)C(F)(F)C(F)(F)C(F)(F)C(F)(F)C(F)(F)C(F)(F)C(F)(F)C(F)(F)F | inactive |

| Compound | Potency |
| --- | --- |
| CCOCCOC(C)=O | inactive |
| Cc1cc(O)ccc1Cl | inactive |
| CC1(C)CC/C(=C/c2ccc(Cl)cc2)C1(O)Cn1cncn1 (stereo not drawn) | inactive |
| COc1ccc(C(c2ccc(OC)cc2)C(Cl)(Cl)Cl)cc1 | inactive |
| C=CCC1=C(C)C(OC(=O)C2C(C=C(C)C)C2(C)C)CC1=O (stereo not drawn) | inactive |
| O=C(Nc1ccccc1-c1ccc(Cl)cc1)c1cccnc1Cl | inactive |
| CCCCCCCCCCCCCCCC[N+](C)(C)C | 7.94 µM (active) |
| CC(N[C@H]1C[C@H]1c1ccccc1)c1ccc2c(c1)OCCO2 (stereo partly drawn) | inactive |
| Nc1c(Cl)c(Cl)c(Cl)c(Cl)c1Cl | inactive |
| O=[N+]([O-])/N=C1\NCCN1Cc1ccc(Cl)nc1 | inactive |
| CC(=O)[O][Hg][c]1ccccc1 | 2.51 µM (active) |
| CCN1CCN(C(=O)Cc2ccc(Nc3ncc(F)c(Nc4ccc(C(=O)Nc5ccccc5Cl)cc4)n3)cc2)CC1 | 28.2 µM (active) |
| C1CCC(NC2CCCCC2)CC1 | inactive |
| Nc1ccc(Cl)cc1 | inactive |
| O=S(=O)(c1ccc(Cl)cc1)c1ccc(Cl)cc1 | inactive |
| O=[N+]([O-])c1c(Cl)c(Cl)cc(Cl)c1Cl | inactive |

tested on: Tov112D; experiment: as above; settings: Gynecologic cancer cell panel viability, ATPlite luminescence, 48 h; series mostly up to 57.5 µM
Procedure, shortened: as §1

| Compound | Potency |
| --- | --- |
| CC(C)(C)C(O)C(Oc1ccc(Cl)cc1)n1cncn1 (stereo not drawn) | inactive |
| Nc1ccc(Sc2ccc(N)cc2)cc1 | inactive |
| CCC1(CCC(C)C)C(=O)NC(=O)NC1=O | inactive |
| CCCCCCCCCC(CC)c1ccc(S(=O)(=O)O)cc1 (stereo not drawn) | inactive |
| CC(C)(C)NC[C@H](O)c1ccc(O)cc1Cl | inactive |
| C=CC(=O)NCNC(=O)C=C | inactive |
| COC(C)(C)CCCC(C)C/C=C/C(C)=C/C(=O)OC(C)C (stereo not drawn) | inactive |
| CCCCCCCCc1ccc(O)cc1 | inactive |
| O=C(N[C@@H](COc1ccc2[nH]c(=O)[nH]c2c1)c1ccccc1)c1cccn(Cc2ccc(F)c(F)c2)c1=O | inactive |
| OCCCBr | inactive |
| CCOP(=O)(NC(C)C)Oc1ccc(SC)c(C)c1 (stereo not drawn) | inactive |
| O=C(O)C(Cl)Cl | inactive |
| O=C(O)c1cc(Oc2ccc(C(F)(F)F)cc2Cl)ccc1[N+](=O)[O-] | inactive |
| S=C(SSC(=S)N1CCCCC1)N1CCCCC1 | 14.1 µM (active) |
| CCCCOC(=O)c1ccccc1C(=O)OCc1ccccc1 | inactive |
| CC(C)N(CCNC(=O)CN1CCCC1=O)C(C)C | inactive |
| Fc1cc(Br)ccc1CBr | inactive |

| Compound | Potency |
| --- | --- |
| O=S(=O)(O)C(F)(F)C(F)(F)C(F)(F)C(F)(F)C(F)(F)C(F)(F)C(F)(F)C(F)(F)F | inactive |
| CCOCCOC(C)=O | inactive |
| Cc1cc(O)ccc1Cl | inactive |
| CC1(C)CC/C(=C/c2ccc(Cl)cc2)C1(O)Cn1cncn1 (stereo not drawn) | inactive |
| COc1ccc(C(c2ccc(OC)cc2)C(Cl)(Cl)Cl)cc1 | inactive |
| C=CCC1=C(C)C(OC(=O)C2C(C=C(C)C)C2(C)C)CC1=O (stereo not drawn) | inactive |
| O=C(Nc1ccccc1-c1ccc(Cl)cc1)c1cccnc1Cl | inactive |
| CC(N[C@H]1C[C@H]1c1ccccc1)c1ccc2c(c1)OCCO2 (stereo partly drawn) | inactive |
| Nc1c(Cl)c(Cl)c(Cl)c(Cl)c1Cl | inactive |
| O=[N+]([O-])/N=C1\NCCN1Cc1ccc(Cl)nc1 | inactive |
| CC(=O)Nc1ccc(OC[C@](C)(O)C(=O)Nc2ccc([N+](=O)[O-])c(C(F)(F)F)c2)cc1 | inactive |
| CC(=O)[O][Hg][c]1ccccc1 | 5.01 µM (active) |
| CCN1CCN(C(=O)Cc2ccc(Nc3ncc(F)c(Nc4ccc(C(=O)Nc5ccccc5Cl)cc4)n3)cc2)CC1 | 2.51 µM (active) |
| C1CCC(NC2CCCCC2)CC1 | inactive |
| Nc1ccc(Cl)cc1 | inactive |
| O=S(=O)(c1ccc(Cl)cc1)c1ccc(Cl)cc1 | inactive |
| O=[N+]([O-])c1c(Cl)c(Cl)cc(Cl)c1Cl | inactive |
